High-throughput results deposited in PubChem by several laboratories.
A selection: hits, their analogues and other compounds. The true share with any hit is near 2.7%.
SENP6 block: SENP6 protease inhibitors, primary screen, biochemical, luminescence, uHTS; Sentrin-specific protease 6 (Homo sapiens), Q9GZR1; inhibition, % at 10 µM; Recombinant SENP6 catalytic domain, aminoluciferin luminescence; hit rate 1.8% among 330,000; AID 2599, 2010;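 active = inhibition above about 50% at the single tested dose, limit read from the data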;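 note: plate controls were DMSO wells with enzyme for no effect and DMSO wells lacking enzyme for full effect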
SENP7 inh: SENP7 protease inhibitors, primary screen, biochemical, luminescence, uHTS; Sentrin-specific protease 7 (Homo sapiens), Q9BQF6; recombinant SENP7, Z-RLRGG-aminoluciferin luminescence, 40 min; inhibition, % at 5 µM; hit rate 1.5% among 330,000;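 active = inhibition above about 50% at the single test dose, limit read from the data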;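 note: plate controls were DMSO with enzyme for no effect and no enzyme buffer wells for full effect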
Target sequence (Q9BQF6 706-1050 limits assumed): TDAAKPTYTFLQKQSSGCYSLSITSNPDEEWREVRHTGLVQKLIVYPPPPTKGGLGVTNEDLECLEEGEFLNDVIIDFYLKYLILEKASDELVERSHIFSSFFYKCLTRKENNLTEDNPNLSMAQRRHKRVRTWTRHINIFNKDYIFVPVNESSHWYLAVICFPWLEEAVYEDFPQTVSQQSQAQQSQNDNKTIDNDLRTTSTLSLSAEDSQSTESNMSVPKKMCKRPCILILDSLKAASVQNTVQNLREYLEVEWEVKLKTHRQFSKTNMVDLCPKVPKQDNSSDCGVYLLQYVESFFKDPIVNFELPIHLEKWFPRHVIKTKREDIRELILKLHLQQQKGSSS
SENP8 block-1: SENP8 protease inhibitors, primary screen, biochemical, luminescence; purified SENP8, Z-RLRGG-aminoluciferin cleavage; inhibition, % at 10 µM; Sentrin-specific protease 8 (Homo sapiens), Q96LD8; hit rate 1.2% among 330,000; in the data active = inhibition above about 50%
Target sequence (Q96LD8 whole entry, looked up): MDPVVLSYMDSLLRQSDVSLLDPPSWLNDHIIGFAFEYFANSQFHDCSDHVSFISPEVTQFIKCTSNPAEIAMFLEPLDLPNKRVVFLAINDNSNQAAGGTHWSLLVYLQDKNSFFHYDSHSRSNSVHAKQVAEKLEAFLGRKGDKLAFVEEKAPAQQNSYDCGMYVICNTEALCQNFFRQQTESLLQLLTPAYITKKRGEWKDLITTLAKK
HSP90 refold inh: HSP90 inhibitors, primary screen, cell lysate, luminescence; Heat shock protein HSP 90 (rabbit reticulocyte lysate; luciferase refolding); Rabbit reticulocyte lysate, luciferase refolding luminescence, 3 h; inhibition, % at 5.6 µM; hit rate 0.91% among 290,000; AID 1789, 2009;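 active = inhibition above the screen-wide mean plus 3 SD, computed separately per campaign, cut at about 16% in these data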;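 note: 0% = DMSO wells and 100% = 60 µM geldanamycin wells; inhibitors lower the luminescence because luciferase stays unfolded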
SENP8 block-2: human SENP8 protease inhibitors, primary screen, biochemical, fluorescence, Nedd8 protein substrate, uHTS. AID 602440, 2012. Sentrin-specific protease 8 (Homo sapiens), Q96LD8. hit rate 0.64% among 360,000. inhibition, % at 20 µM. recombinant SENP8; in the data active = inhibition mostly above about 40%, no sharp cut-off; inactive = mostly below about 27%
SENP8 confirm: SENP8 protease inhibitors, retest, confirmation, biochemical, luminescence, single concentration; shares compounds with SENP7 inh; Recombinant SENP8, Z-RLRGG-aminoluciferin luminescence, 60 min; inhibition, % at 12.5 µM; hit rate 40% among 6,200; AID 488912, 2010;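 active = mean inhibition across replicates above about 50%, limit read from the data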
SENP6 conf: SENP6 protease inhibitors, confirmation, biochemical, luminescence, single concentration; recombinant SENP6, Z-RLRGG-aminoluciferin luminescence; hit rate 58% among 6,200; shares compounds with SENP7 inh; AID 488915, 2010; inhibition, % at 12.5 µM
SENP7 conf: SENP7 protease inhibitors, retest, confirmation, biochemical, luminescence, single concentration | shares compounds with SENP7 inh | recombinant SENP7, Z-RLRGG-aminoluciferin luminescence, 40 min | inhibition, % at 12.5 µM | hit rate 69% among 6,200 | AID 488917, 2010
Casp3 select: caspase-3 protease inhibitors, confirmation, selectivity assay for SENP inhibitor project, biochemical, single concentration; shares compounds with SENP7 inh; purified caspase-3, Z-DEVD-aminoluciferin luminescence, 60 min; inhibition, % at 12.5 µM; hit rate 60% among 6,200; AID 488918, 2010;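 active = mean inhibition above about 50%, limit read from the data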;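 note: plate controls were enzyme with DMSO for no effect and wells without caspase-3 for full effect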
SENP luc ctr: interferes with luciferase luminescence in SENP counter-screen. hit rate 39% among 6,200. inhibition, % at 12.5 µM. Pre-incubated SENP8/Z-RLRGG-aminoluciferin, luciferase luminescence interference. shares compounds with SENP7 inh;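 active = mean inhibition above about 50% when retested at one dose, limit read from the data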;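 note: plate controls were DMSO wells with completed reaction for no effect and substrate without enzyme for full effect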
* hit, by the source's call; i = inactive; . = no result given.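 Rule for the calls, unless noted: active = mean inhibition above about 50% in the one-dose retest (limit read from the data); inactive = the rest.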

SMILES | SENP6 block | SENP7 inh | SENP8 block-1 | HSP90 refold inh | SENP8 block-2 | SENP8 confirm | SENP6 conf | SENP7 conf | Casp3 select | SENP luc ctr
N#Cc1ccccc1NC(=O)COc1ccccc1C(=O)Nc1ccccc1 | -22 | -15 | -9 | . | -22 | . | . | . | . | .
O=C(NCc1cccs1)c1ccc2c(c1)OCCO2 | -8 | -13 | -13 | -1 | 9 | . | . | . | . | .
COc1cccc(NC(=O)c2ccc3c(c2)N(C)CCS3)c1 | 91* | 96* | 94* | -1 | -466 | 95* | 96* | 100* | 94* | 96*
O=C(c1ccccc1)n1c(=O)c(F)cn(COCCBr)c1=O | -23 | 15 | -9 | -1 | 7 | . | . | . | . | .
Cc1ccc(C(=O)Nc2sc3c(c2C(=O)O)CCCCC3)o1 | -15 | 91* | 97* | 12 | -423 | 98* | 100* | 103* | 98* | 97*
O=c1cc(-c2ccccc2)nc2cc(-c3ccc(F)cc3)[nH]n12 | 87* | 43 | 79* | . | -488 | -4 | 2 | 4 | 12 | 2
Cc1ccc(C(=O)c2sc3nsc(C)c3c2N)cc1 | 57* | 53* | 27 | -2 | 16 | 12 | 27 | 60* | 41 | 11
Cc1cc2ncn(S(=O)(=O)c3ccc(S(=O)(=O)N4CCCCCC4)cc3)c2cc1C | 0 | 68* | -8 | -2 | 5 | -5 | -1 | 4 | 3 | -3
O=Cc1cn(CC(=O)N2CCOCC2)c2ccccc12 | 9 | 2 | 1 | 3 | 8 | . | . | . | . | .
N#Cc1c(NC(=O)c2ccc([N+](=O)[O-])o2)sc2c1CCC2 | 80* | 15 | 47 | -4 | 35 | 58* | 79* | 79* | 76* | 10
O=C(O)c1cccc(S(=O)(=O)N2CCCC(c3nc4c(nnn4Cc4ccccc4Cl)c(=O)[nH]3)C2)c1 (stereo not drawn) | 1 | -2 | 4 | -4 | 6 | . | . | . | . | .
Cc1ccc(OC/C(O)=C(\C#N)c2nc3ccccc3s2)cc1 | 70* | 19 | 76* | -6 | 2 | 78* | 80* | 76* | 75* | 43
Cc1nn(Cc2c(F)c(F)c(F)c(F)c2F)c(C)c1NC(=O)c1cccc(COc2ccc(Cl)cc2)c1 | -6 | -11 | -15 | 2 | 6 | . | . | . | . | .
CCn1cnc2cc(NCc3nc4ccccc4n3C)ccc21 | 72* | 3 | 68* | 13 | -20 | 78* | 77* | 93* | 92* | 78*
CCOC(=O)[C@]12CCC=C1N(Cc1ccccc1)C(=O)[C@H](CC(=O)NCCCCc1ccccc1)C2 | . | . | . | . | 5 | . | . | . | . | .
N=C1SCC(=O)N1c1nc(-c2ccccc2)cs1 | 96* | 87* | 89* | -2 | 10 | -5 | 4 | -6 | 42 | -5
Nc1cccc2c1C(=O)N(C(=O)c1cccc(S(=O)(=O)N3CCCC3)c1)C2=O | -4 | 0 | 1 | -1 | i | . | . | . | . | .
CSc1nc2ccc(NC(=O)c3ccco3)cc2s1 | 5 | 10 | -5 | 3 | 0 | . | . | . | . | .
COc1ccc(N=N/C(C(C)=O)=C(/C)O)cc1 | -1 | 21 | -7 | 2 | 20 | . | . | . | . | .
Cc1[nH]c(-c2ccc3c(c2)OCO3)nc1C(=O)O | 12 | -3 | 0 | -1 | -35 | . | . | . | . | .
CCc1nnc(NS(=O)(=O)c2ccc(NS(=O)(=O)c3ccccc3[N+](=O)[O-])cc2)s1 | -21 | -8 | -11 | 0 | 25 | . | . | . | . | .
O=c1c2cc([N+](=O)[O-])cc([N+](=O)[O-])c2[nH]n1-c1ccccc1 | 64* | 0 | 46 | -2 | 31 | 55* | 51* | 79* | 71* | 73*
Cc1cc(C)cc(N2CCCn3c2nc2c3c(=O)n(CC(=O)OCc3ccccc3)c(=O)n2C)c1 | 9 | 55* | 1 | 1 | -4 | -17 | -9 | -15 | 1 | -9
CN(C(=O)c1ccc(-c2ccccc2)cc1)C1CCCCC1 | 61* | 29 | 37 | . | 7 | 14 | 20 | 30 | 22 | 4
Fc1cccc(Cl)c1/C=C/c1cnc2ccccc2n1 | 96* | 11 | 96* | 17* | -84 | 13 | 84* | 66* | 58* | 74*
SMILES | SENP6 block | SENP7 inh | SENP8 block-1 | HSP90 refold inh | SENP8 block-2 | SENP8 confirm | SENP6 conf | SENP7 conf | Casp3 select | SENP luc ctr
CN(CC(=O)O/N=C(\N)c1ccc(Br)cc1)S(=O)(=O)c1ccccc1 | -6 | 5 | -14 | -3 | 16 | . | . | . | . | .
O=C(NCCCO)c1nc2ccccc2s1 | -10 | 9 | 4 | -1 | 16 | . | . | . | . | .
Nc1c(C(=O)N/N=C/c2ccc(Cl)cc2)cnn1-c1ccccc1 | 4 | 6 | 8 | 2 | -40 | . | . | . | . | .
Cc1ccc2c(c1)[nH]c1c(=O)n(CCC3=CCCCC3)cnc12 | . | . | . | 2 | . | . | . | . | . | .
COc1ccccc1C(=O)Nc1cccc(NC(C)=O)c1 | -12 | -4 | 3 | 1 | 11 | . | . | . | . | .
O=C(c1cc(-c2cccc(O)c2)on1)N1CCCC1 | 50* | 18 | 17 | 10 | 15 | 45 | 40 | 78* | 70* | 38
O=C(/C=C/c1ccc(O)c(O)c1)c1ccccc1O | 14 | 97* | 97* | -9 | 20 | 11 | 101* | 103* | 95* | 99*
Cc1ccc(C(=O)Nc2cccc3cccnc23)cc1Br | 4 | 55* | -5 | . | 4 | -2 | 2 | 9 | 23 | 12
CC(=O)[C@@H]1[C@@H](C(=O)c2ccccc2)[C@]2(C(=O)Nc3ccccc32)[C@H]2C=Cc3cc(F)ccc3N12 | 15 | 7 | -5 | -1 | -36 | . | . | . | . | .
c1c2c(cc3sc(N4CCOCC4)nc13)OCO2 | 60* | 89* | 76* | 2 | -2 | 85* | 86* | 99* | 95* | 88*
CCN(CC)C(=O)c1ccccc1NS(=O)(=O)c1ccc(C)cc1 | 19 | -5 | 12 | -1 | 11 | . | . | . | . | .
Cc1oc2ccc(OCc3ccccc3F)cc2c1C(=O)O | 77* | 24 | 53* | 4 | 13 | 61* | 57* | 83* | 74* | 69*
